# Rows were chosen to be rich in hits. Some 2.1% of all compounds tested hit in one or more screens of this group.
# aSyn rescue = qHTS of alpha-syn Inhibitors; 0.14% of 370,000 active; Yeast expressing alpha-synuclein, growth rescue, BacTiter-Glo, 24 h; Potency, µM (doses to about 46.1 µM), for the others: at the top dose growth rescue (activation), most hits filed as activators; note: % of control where 0% means no effect; nearly all actives have a fitted effect of over 65% in size
#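 Readout is rescue of growth in alpha-synuclein-expressing yeast, so inhibitors of toxicity appear as activators. Growth after 24 hr at 30 deg C in galactose medium is quantified by luminescence.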
# TDP43 rescue = qHTS of TDP-43 Inhibitors; 1.8% of 410,000 active; TDP-43 expressing yeast growth rescue, BacTiter-Glo, 24 h; Potency, µM (series often up to 46.1 µM), for inactives: at the top dose growth rescue (activation), actives largely listed as activators; note: % of control where 0% means no effect; nearly all actives have a fitted effect of over 50% in size
#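 Yeast cells expressing TDP-43 under galactose induction are exposed to compounds for 24 hr at 30 deg C. BacTiter-Glo luminescence measures growth, so protective compounds score as activators.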
# Abeta yeast res = qHTS for compounds that reverse cellular toxicity of Amyloid beta (A-beta) peptide in yeast: Primary Screen; yeast expressing A-beta42, growth rescue, OD600, 48 h; response scale: 0% DMSO, 100% iron-clioquinol control; 0.063% of 410,000 active; AID 1347071, 2019; Potency, µM (doses to about 46.1 µM), most hits filed as activators; note: nearly all actives have a fitted effect of over 55% in size
#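 Yeast growth medium received pinned compounds, then yeast cells expressing toxic A-beta were added; plates incubated at 30 C for 48 hr. Growth read as absorbance at 600 nm, normalized to DMSO and equimolar FeCl3 plus clioquinol controls.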
# FUS suppressor = qHTS for Suppressors of FUS Proteinopathy: Primary screen using FUS-linked yeast assay; S. cerevisiae FUS-expressing, growth rescue, OD600, 24 h; Potency, µM (top dose mostly 76.6 µM), usual class: activators; 0.24% of 390,000 active;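 note: plate controls were DMSO vehicle for no effect and reference control for full effect; nearly all actives have a fitted effect of over 55% in size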
#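 Toxicity suppression screen in FUS-yeast. Cells induced with 2% galactose, starting OD 0.005, treated 24hr at 30C with compounds at multiple final concentrations; growth by OD600.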
# The depositor's hits bear a star; i = inactive; u = inconclusive; x = no result shown; ! = not active in a repeat. Calls come from the whole dose curve; as a rule, active = well fitted curve in the direction sought with a large enough effect; inconclusive = small, poorly fitted or top-dose-only effect, or another doubt; inactive = no such curve, though single readings can be large; an effect the other way counts as inactive or inconclusive. Potency is the fitted concentration of half-maximal effect.
SMILES,aSyn rescue,TDP43 rescue,Abeta yeast res,FUS suppressor
COc1ccc(-c2nc(CSCC(=O)N3CCN(c4ccccc4)CC3)c(C)o2)cc1,x,0%,i,i
COc1cccc(NC(=O)CN2C(=O)C3(SCC(=O)N3c3cc(C)cc(C)c3)c3ccccc32)c1 (stereo not drawn),0%,14%,i,i
O=C(COc1ccc2c(c1)CCC2)NCc1cccc(Cl)c1,0%,20µM*,i,i
Cc1cc2nc(-c3ccco3)c(Cc3cccc(Cl)c3)n2c(C)c1Br,2%,13µM*,i,i
Cc1ccc(C(=O)Nc2ccc3ncccc3c2)cc1,-10%,-25%,i,i
CCCCNC(=O)c1ccc2nc(-c3cccs3)c(-c3cccs3)nc2c1,-11%,x,x,x
C[C@H]1[C@@H](C(=O)N2CCCC2)CC(=O)/C(=N/OCc2ccccc2)C[C@@H]1c1ccccc1,x,x,x,i
O=C(Nc1ccc2oc(-c3cc(Br)ccc3Cl)nc2c1)c1cc2ccccc2o1,x,-10%,i,i
O=C(Nc1ccc(Cl)c(Cl)c1)N1N=CCC1c1ccccc1 (stereo not drawn),-16%,22µM*,i,u
Cc1ccccc1-c1noc(-c2ccc(N3CCN(C)CC3)c([N+](=O)[O-])c2)n1,x,-4%,i,i
O=Cc1c(-c2ccc(F)cc2)nc2ccccn12,-12%,-12%,i,i
Cc1ccc2c(c1)C1CS(=O)(=O)N(C3CCCC3)CN1C2 (stereo not drawn),x,x,x,i
O=C(Nc1ccc(Cl)cc1)N1CCC(c2ccccc2)C1 (stereo not drawn),1%,11µM*!,i,i
CCc1cccc(C)c1NC(=O)CCS(=O)(=O)c1ccc2c(c1)oc(=O)n2C,x,9%,i,i
CCCc1cc(-c2n[nH]c(=S)n2CC)cs1,-9%,35µM*,i,i
CCc1ccc(NC(=O)c2cnn(-c3c(C)cccc3C)c2C2CCNCC2)cc1,0%,-2%,i,i
O=C1c2ccccc2C(=O)N1c1ccccn1,-1%,x,x,x
CC1CC1c1ccc(/C=C(\C#N)C(=O)Nc2ccccc2Cl)o1 (stereo not drawn),17%,11µM*,i,x
COc1cc(/C=C/C(=O)c2ccc(F)cc2)cc(OC)c1OC,7%,14µM*,i,i
COc1ccc(-c2cc3ncc(C)n3c(Nc3ncccc3C(N)=O)n2)cc1OC,-4%,x,x,x
CC1CCCCN1C(=S)NC(=O)c1ccco1 (stereo not drawn),0%,19%,i,x
CC1CCN(S(=O)(=O)c2ccc3c(c2)CC(C)N3C(=O)C2CCC2)CC1 (stereo not drawn),12%,18µM*,x,u
Cc1cc(Nc2cccc(Cl)c2)nc2ccc(NC(=O)c3cccc(N(C)C)c3)cc12,x,16µM*,i,u
CCc1n[nH]c(=S)n1/N=C/C(C)=C\c1ccccc1,-1%,27%,i,i
CCCCNc1ccc(/C=C2\C=Cc3ccccc32)cc1,0%,x,x,x
Clc1ccccc1C1=Nn2c(nnc2-c2ccncc2)SC1,10%,11µM*,i,i
O=C(/C=C/c1ccccc1)Nc1cccnc1Cl,-8%,7.9µM*,i,i
O=C(COc1ccc(Br)cc1)N1CCN(c2ccc([N+](=O)[O-])c(N3CCCCC3)c2)CC1,11%,8.9µM*,i,i
COc1cc(/C=C/C(=O)N2CCC=CC2=O)cc(OC)c1OC,13%,22µM*,i,i
CCc1ccc(NC(=O)c2cc(=O)c3ccc(C)c(C)c3o2)cc1,x,0%,i,i

# Screens as filed in PubChem BioAssay.
